Assay results reported in PubChem BioAssay (NCATS).
Several values for one entry are separate records, joined by “and”; a condition that tells them apart may be missing. Equal entries are not always repeated. Results filed as inconclusive are left out. Activity calls are given as the source filed them. Unless noted, calls come from the whole dose curve; as a rule, active = well fitted curve in the direction sought with a large enough effect; inconclusive = small, poorly fitted or top-dose-only effect, or another doubt; inactive = no such curve, though single readings can be large; an effect the other way counts as inactive or inconclusive.

Assays:
[1] = qHTS for Inhibitors of Plasmodium falciparum (DD2) proliferation (AID 504314);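 note: parasite DNA measured by SYBR Green fluorescence after red cell lysis; plate controls were DMSO vehicle for no effect and artemisinin wells for full effect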
Method in brief: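 Infected RBCs, 0.3% parasitemia, 2.5% Hct; compound 72 h, 37C/5% CO2; lyse + SYBR Green I, RT overnight, dark; read ex485/em535; normalize to DMSO and artemisinin 0.29 uM.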

[2] = qHTS for Inhibitors of Plasmodium falciparum (7G8) proliferation (AID 504316);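 note: series mostly up to about 6.7 µM; 0% = DMSO vehicle and -100% = 0.29 µM artemisinin full kill; nearly all actives have a fitted effect of over 65% in size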
Method in brief: (§1)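 Erythrocytes infected with P. falciparum line (0.3% parasitemia, 2.5% hematocrit final) incubated with compounds 72 h at 37 °C, 5% CO2; SYBR Green lysis buffer added, fluorescence read next day. Normalized to 0.29 uM artemisinin and DMSO.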

[3] = qHTS for Inhibitors of Plasmodium falciparum (HB3) proliferation (AID 504318);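 note: 0% = DMSO vehicle and -100% = artemisinin control; nearly all actives have a fitted effect of over 60% in size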
Method in brief: as §1

[4] = qHTS for Inhibitors of Plasmodium falciparum (CP250) proliferation (AID 504320);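 note: plate controls were DMSO vehicle for no effect and 0.29 µM artemisinin control for full effect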
Method in brief: as §1

[5] = target: Atrial natriuretic peptide receptor 1 (Homo sapiens) (UniProt P16066); assay: Natriuretic polypeptide receptor (hNpr1) antagonism - Pilot CMLD screen (AID 1347052; calls by dose curve;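 note: HEK293 cells with hNpr1 stimulated by hNppA peptide at 0.1 nM; cGMP level read as GloSensor luciferase luminescence after agonist stimulation; series mostly up to about 9.2 µM; % is set by controls: 0 for no effect and ±100 for the full control effect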)
Chain of Atrial natriuretic peptide receptor 1 (Homo sapiens) (P16066 whole entry, looked up): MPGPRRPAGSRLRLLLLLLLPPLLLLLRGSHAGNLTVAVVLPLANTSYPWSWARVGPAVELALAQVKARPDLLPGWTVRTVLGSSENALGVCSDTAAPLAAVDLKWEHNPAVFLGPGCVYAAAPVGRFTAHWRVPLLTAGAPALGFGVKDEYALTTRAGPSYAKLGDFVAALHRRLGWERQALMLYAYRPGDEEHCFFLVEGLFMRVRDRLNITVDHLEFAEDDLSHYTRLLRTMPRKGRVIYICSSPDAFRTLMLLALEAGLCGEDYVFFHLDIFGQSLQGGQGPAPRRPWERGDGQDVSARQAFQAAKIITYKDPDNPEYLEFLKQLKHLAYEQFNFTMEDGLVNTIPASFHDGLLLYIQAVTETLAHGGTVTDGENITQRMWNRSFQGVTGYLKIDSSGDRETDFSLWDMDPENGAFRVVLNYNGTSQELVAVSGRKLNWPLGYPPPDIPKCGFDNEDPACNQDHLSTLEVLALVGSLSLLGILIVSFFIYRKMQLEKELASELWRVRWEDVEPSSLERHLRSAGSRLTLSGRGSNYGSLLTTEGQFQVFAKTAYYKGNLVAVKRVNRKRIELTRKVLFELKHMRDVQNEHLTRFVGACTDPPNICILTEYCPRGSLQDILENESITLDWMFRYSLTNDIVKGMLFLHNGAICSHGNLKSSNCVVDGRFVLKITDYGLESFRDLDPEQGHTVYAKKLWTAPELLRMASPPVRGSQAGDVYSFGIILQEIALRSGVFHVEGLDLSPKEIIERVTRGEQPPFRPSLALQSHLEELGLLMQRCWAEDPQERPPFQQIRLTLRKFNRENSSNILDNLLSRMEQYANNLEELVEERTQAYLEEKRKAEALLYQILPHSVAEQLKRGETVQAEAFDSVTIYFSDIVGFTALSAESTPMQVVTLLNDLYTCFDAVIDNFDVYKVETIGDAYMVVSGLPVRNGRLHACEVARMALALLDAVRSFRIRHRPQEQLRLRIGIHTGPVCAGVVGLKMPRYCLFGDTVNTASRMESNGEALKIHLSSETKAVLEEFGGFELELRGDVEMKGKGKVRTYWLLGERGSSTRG

COC(=O)N1C(C)=Cc2ccccc2C1CC(C)=O (stereo not given)
inactive: activity, negative = inhibition [1] -3.47% [at 1.12 µM] and -2.49% [at 1.12 µM] | Potency [2] | Potency [3] | Potency [4] | Potency [5]

CCN1C(=NCCCOC(C)C)N[C@@H](CCc2ccccc2)[C@H](C(=O)OC)[C@H]1C
inactive: Potency [1] | Potency [2] | Potency [3] | Potency [4] | Potency [5]

CCN1C(=S)NC(c2cccc(F)c2)C(C(=O)OC)=C1C (stereo not given)
inactive: Potency [1] | Potency [2] | Potency [3] | Potency [4] | Potency [5]

O=C1[C@@H]2[C@H]3[C@H](O)[C@H](O)CC(=NOC[C@@H](O)COCc4ccco4)[C@H]3CC[C@H]2C(=O)N1c1ccc(F)cc1F
inactive: Potency [1] | Potency [2] | Potency [3] | Potency [4] | Potency [5]
